PI5P4Ka inh: qHTS for Inhibitors of phosphatidylinositol 5-phosphate 4-kinase (PI5P4K); AID 652105, 2013; Phosphatidylinositol 5-phosphate 4-kinase type-2 alpha (Homo sapiens), P48426; PI5P4Kalpha enzyme, ADP-Glo luminescence, 60 min; active compounds read low; max response, %; 330,000 tested, 1.2% active; active = max response of -50% or lower; inconclusive = between -30% and -50%; inactive = -30% or higher; note: value at the top dose of about 77 µM; % is set by controls: 0 for no effect and ±100 for the full control effect
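qHTS, 1536-well: enzyme/substrate mix, compound by pin tool, 5 microM ATP final; RT 60 min; ADP-Glo reagents 1 (45 min) then 2 (30 min); luminescence.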
HP1b binding inh: HTS for Inhibitors of HP1-beta Chromodomain Interactions with Methylated Histone Tails; Chromobox protein homolog 1 (Homo sapiens), P83916; AlphaScreen HP1-beta / biotin-H3K9me3 peptide binding; Potency, µM (doses to about 114 µM), for inactives: top-dose activity change, negative = inhibition, actives largely listed as inhibitors; AID 540317, 2011; 390,000 tested, 0.56% active; note: potency is the fitted concentration of half-maximal effect; nearly all actives have a fitted effect of over 70% in size
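AlphaScreen: HP1-beta (50 nM) preformed 30 min with biotin-H3(1-18)K9me3 peptide (50 nM) in PBS pH 7.4, 0.01% Tween-20. Compound added for 30 min at RT, then streptavidin donor/nickel chelate acceptor beads (10 ug/mL) for 30 min.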
JMJD2A Tudor: qHTS Assay for Inhibitors of JMJD2A-Tudor Domain; Potency, µM (top dose mostly 114 µM), inactives show at the highest dose activity change, negative = inhibition, actives largely listed as inhibitors; 390,000 tested, 4.4% active; Lysine-specific demethylase 4A (Homo sapiens), O75164; AlphaScreen JMJD2A-Tudor / H3K4me3 peptide binding; note: potency is the fitted concentration of half-maximal effect; % is set by controls: 0 for no effect and ±100 for the full control effect; nearly all actives have a fitted effect of over 50% in size
Target sequence (O75164 whole entry, looked up, the tested form may be a part): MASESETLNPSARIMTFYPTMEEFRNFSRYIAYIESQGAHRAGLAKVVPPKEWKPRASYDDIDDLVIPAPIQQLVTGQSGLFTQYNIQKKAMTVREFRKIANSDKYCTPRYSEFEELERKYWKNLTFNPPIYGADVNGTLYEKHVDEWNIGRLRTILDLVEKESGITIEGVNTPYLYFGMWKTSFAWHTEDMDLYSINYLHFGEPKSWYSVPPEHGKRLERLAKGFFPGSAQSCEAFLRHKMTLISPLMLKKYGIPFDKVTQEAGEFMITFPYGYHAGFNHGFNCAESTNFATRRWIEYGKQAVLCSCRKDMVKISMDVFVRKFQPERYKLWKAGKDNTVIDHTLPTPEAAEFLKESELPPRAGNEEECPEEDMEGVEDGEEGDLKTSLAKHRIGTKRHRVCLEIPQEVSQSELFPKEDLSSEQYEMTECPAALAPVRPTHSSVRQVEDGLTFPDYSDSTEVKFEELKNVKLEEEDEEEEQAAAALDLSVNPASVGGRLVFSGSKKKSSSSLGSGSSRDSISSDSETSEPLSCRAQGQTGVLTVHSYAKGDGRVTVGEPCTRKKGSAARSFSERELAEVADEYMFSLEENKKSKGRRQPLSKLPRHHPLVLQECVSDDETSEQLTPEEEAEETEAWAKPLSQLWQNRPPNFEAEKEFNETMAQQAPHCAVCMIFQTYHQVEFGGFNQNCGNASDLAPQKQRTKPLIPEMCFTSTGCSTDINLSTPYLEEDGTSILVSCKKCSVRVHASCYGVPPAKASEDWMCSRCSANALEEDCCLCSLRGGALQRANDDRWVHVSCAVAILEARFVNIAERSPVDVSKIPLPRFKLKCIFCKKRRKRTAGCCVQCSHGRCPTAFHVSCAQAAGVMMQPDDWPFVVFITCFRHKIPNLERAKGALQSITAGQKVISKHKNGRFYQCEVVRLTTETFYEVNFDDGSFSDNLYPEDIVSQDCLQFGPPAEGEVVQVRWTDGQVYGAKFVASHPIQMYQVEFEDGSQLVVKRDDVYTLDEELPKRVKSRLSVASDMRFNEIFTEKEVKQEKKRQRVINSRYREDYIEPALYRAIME
PLK1 PBD block: qHTS for Inhibitors of PLK1-PDB (polo-like kinase 1 - polo-box domain): Primary Screen. Plk1 PBD binding of FITC phosphopeptide, fluorescence polarization. Potency, µM, for inactives: max response, negative = inhibition, most hits filed as inhibitors. 360,000 tested, 2.8% active; note: potency is the fitted concentration of half-maximal effect; series mostly up to about 57 µM; % is set by controls: 0 for no effect and ±100 for the full control effect; nearly all actives have a fitted effect of over 65% in size
GCN5L2 inh: qHTS Assay for Inhibitors of GCN5L2; AID 504327, 2011; GCN5L2 HAT assay, ThioGlo1 CoA-SH fluorescence; 390,000 tested, 0.21% active; Histone acetyltransferase KAT2A (Homo sapiens), Q92830; Potency, µM (highest dose often 58.9 µM), inactives show at the highest dose activity change, negative = inhibition, most hits filed as inhibitors; note: potency is the fitted concentration of half-maximal effect; % is set by controls: 0 for no effect and ±100 for the full control effect
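GCN5L2 (20nM final) in 50mM HEPES, 0.1mM EDTA pH 7.5, 0.01% Tween-20 was preincubated 15 min at room temperature with compound, then given ThioGlo1 (50uM), H3(1-25) peptide (75uM) and acetyl-CoA (70uM); CoA-thiol fluorescence (Ex340/Em540) was read at 0 and 20 min.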
BAZ2B block: qHTS Assay for Inhibitors of BAZ2B; AlphaScreen BAZ2B-H3K14Ac peptide displacement; Potency, µM (highest dose often 114 µM), for inactives: at the highest dose activity change, negative = inhibition, actives largely listed as inhibitors; Bromodomain adjacent to zinc finger domain protein 2B (Homo sapiens), Q9UIF8; 360,000 tested, 4.4% active; note: potency is the fitted concentration of half-maximal effect; % is set by controls: 0 for no effect and ±100 for the full control effect; nearly all actives have a fitted effect of over 60% in size
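Complex of BAZ2B and biotin-H3K14Ac (50 nM apiece) forms over 30 min at RT, then faces library compounds up to 110 uM for another 30 min; AlphaScreen beads added, 20 min dark incubation, luminescence read.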
* hit, by the source's call; u = inconclusive; x = no result given; [ ] = another dose, or the depositor's remark. Only some compounds are listed: those with a hit (about 7% of all), similar ones and a draw of the others. Unless noted, calls come from the whole dose curve; as a rule, active = well fitted curve in the direction sought with a large enough effect; inconclusive = small, poorly fitted or top-dose-only effect, or another doubt; inactive = no such curve, though single readings can be large; an effect the other way counts as inactive or inconclusive.

SMILES	PI5P4Ka inh	HP1b binding inh	JMJD2A Tudor	PLK1 PBD block	GCN5L2 inh	BAZ2B block
Cc1cc(C)n2nc(CNS(=O)(=O)c3cccc(Cl)c3)nc2n1	x	29%	-11%	x	-3%	-1%
CC(=O)Oc1cc(C(=O)OCC(=O)N2CCc3ccccc3C2)cc(OC(C)=O)c1OC(C)=O	-13	u	1.6µM*	u	1%	x
COc1cc(NS(=O)(=O)c2ccc(N/C=C\C(=O)c3ccc(OC)c(OC)c3)cc2)nc(OC)n1	1	27%	-13%	-13%	-19%	-10%
O=c1c(/C=N/Nc2ccccc2)c(Sc2nnnn2-c2ccccc2)nc2ccccn12	x	9%	-15%	7%	-3%	7%
COc1cc(/C=C2/C(=N)N3C(c4ccccc4)=CSC3=NC2=O)ccc1OCC(=O)O	-52*	-31%	u	u	-1%	50µM*
CCOc1ccccc1NC(=O)CCS(=O)(=O)c1ccc(Br)cc1	-14	35µM*	16µM*	30µM*	-8%	13µM*
O=C(O)c1ccc(N2C(=O)CC(N3C(=O)/C(=C/c4ccc(Cl)cc4)SC3=S)C2=O)cc1 (configuration not stated)	-64*	-19%	u	27µM*	u	u
O=C1OCC/C1=C\c1ccc2c(c1)OCO2	0	23%	-15%	-17%	-1%	4%
Cc1ccc(S(=O)(=O)CNC(=S)c2ccc3ccccc3c2)cc1	-12	-18%	u	u	-4%	u
CC(C)(C)NC(=O)NC(=O)CN1CCN(c2ccc(O)cc2)CC1	8	u	22µM*	-11%	-6%	-27%
O=C(CS(=O)(=O)c1ccccc1)Nc1nnc(Cc2ccccc2)s1	2	-13%	-7%	13µM*	-7%	-26%
CCCCCC/C=N/Nc1nnc(Cc2ccc(OC)c(OC)c2)c(=O)[nH]1	7	23%	0.89µM*	-5%	4%	7.1µM*
O=c1cc(-c2ccccc2O)oc2cc(O)ccc12	x	x	x	x	-15%	x
COc1cccc(COC(=O)c2ccc(-c3nnn(Cc4ccccc4)n3)cc2)c1	x	20%	12%	x	17%	-14%
Cc1coc2cc3oc(=O)c(CCC(=O)N4C[C@H]5C[C@@H](C4)c4cccc(=O)n4C5)c(C)c3cc12	5	38%	-6%	-1%	-21%	-29%
Clc1cccc(CN2CCc3c([nH]c4ccccc34)C2)c1Cl	42	u	22µM*	u	-15%	22µM*
Cc1ccc(Cn2c(-c3ccccc3)nc3ccccc32)cc1	x	69%	17%	x	-10%	28%
Clc1ccc(OCCn2ccnc2)c(Cl)c1	x	u	3.5µM*	-4%	-4%	50µM*
Cc1ccc(CCC(=O)Nc2ccc(Cl)cc2)o1	2	7%	-10%	2%	-8%	u
CSc1ccc(NC(=O)CSc2nc3[nH]c(=O)cc(O)c3s2)cc1	-88*	20%	-33%	u	u	4%
COc1ccccc1/C=C/C(=O)Nc1nc(N)n(-c2ccccc2)n1	-1	42%	-16%	-14%	-6%	56µM*
Cc1ccc(S(=O)(=O)N2CCCCC2)cc1C(=O)OC1CCCCC1=O (configuration not stated)	2	34%	-5%	-15%	-2%	0%
O=C(CC1(O)C(=O)Nc2ccccc21)c1ccc2c(c1)OCO2 (configuration not stated)	x	3%	-13%	-13%	-5%	5%
COC(=O)NC(=S)Nc1ccc(Oc2ccc(Cl)cc2Cl)c(Cl)c1	-16	u	-27%[11.4 µM]	3µM*	-5%	-2%
CCCN1CCC(N(C)CCc2ccc(OC)c(OC)c2)CC1	x	20%	-5%	-9%	-5%	x
SMILES	PI5P4Ka inh	HP1b binding inh	JMJD2A Tudor	PLK1 PBD block	GCN5L2 inh	BAZ2B block
CSC1=C(C#N)C(=O)NC(c2ccccc2O)S1 (configuration not stated)	-15	18%	-9%	2.1µM*	-2%	u
COc1ccccc1NC(=O)COn1nnc2ccc(S(=O)(=O)N3CCOCC3)cc21	-26	-16%	u	19µM*	0%	-15%
O=c1c2c(O)cc(O)cc2oc2c(O)ccc(O[C@H]3O[C@@H](CO)[C@H](O)[C@@H](O)[C@@H]3O)c12	-56*	-2%	-22%	-10%	-5%	x
COc1ccc(OC)c(C(=O)NC(CC(N)=O)c2ccc(NC(C)C)c([N+](=O)[O-])c2)c1 (configuration not stated)	3	13%	-24%	1%	-3%	-38%
Oc1c(C(c2ccc(F)cc2)N2CCOCC2)sc2nc(-c3ccco3)nn12 (configuration not stated)	x	36%	-5%	x	-20%	-4%
COc1ccc(CCN(C)C(=O)C2CCN(Cc3ccccc3)CC2)cc1OC	3	u	22µM*	-4%	-6%	12%
COc1ccc(N2CCN(c3oc(COc4ccccc4Cl)nc3C#N)CC2)cc1	x	u	u	-2%	x	7.9µM*
C/C(O)=c1/c(=O)nc2cccc3c2=c1c1ccccc1c3=O	1	26%	-5%	-20%	-1%	-36%
Clc1ccc(N2CCN(Cc3ccc(Br)o3)CC2)cc1	8	u	20µM*	-17%	-5%	50µM*
CC(=O)c1ccc(NC(=O)C2CCCN(S(=O)(=O)c3cn(C)cn3)C2)cc1 (configuration not stated)	x	37%	11%	x	-7%	-18%
O=C(Cc1ccccc1)n1nc(-c2ccco2)nc1SCc1ccccc1	0	20%	89µM*	-4%	-6%	-37%
N#Cc1c(-c2ccccc2)nc(-c2ccccc2)[nH]c1=O	-3	38%	-20%	-7%	-6%	-34%
CCOCC(=O)Nc1cc(S(=O)(=O)N2CCOCC2)ccc1N1CCCCC1	u	u	89µM*	4.7µM*	-29%	u
COc1ccc(Cc2nnc(NS(=O)(=O)c3ccc(Cl)cc3)s2)cc1OC	-7	-8%	-17%	30µM*	1%	u
CC(=O)Nc1ccc(S(=O)(=O)Nc2nnc(CC(C)(C)C)s2)cc1	-13	u	-30%	27µM*	-7%	u
COc1ccc(-c2c(N)nnc3c2[nH]c2ccccc23)cc1OC	3	4%	-20%[11.4 µM]	u	-17%	-5%
CCOc1ccc(N=c2cc(-c3ccc(OC)cc3)oc3ccccc23)cc1	10	25µM*	16µM*	0%	4%	13µM*
Nc1cc(=O)nc(SCC(=O)Nc2ccc(F)cc2)n1-c1ccc(Cl)cc1	x	24%	-8%	x	0%	-16%
Cc1cc(C)cc(NC(=O)CN2C(=O)C3CC=CCC3C2=O)c1 (configuration not stated)	-2	62%	2%	3%	-2%	8%
COc1cc(C(c2c(C)[nH][nH]c2=O)c2c(C)[nH][nH]c2=O)ccc1OC(=O)c1cccc([N+](=O)[O-])c1	-1	4%	u	u	-3%	-38%

Screens deposited in PubChem by National Center for Advancing Translational Sciences (NCATS).
